Test systems include SR leukemia; RPMI-8226 leukemia; OVCAR-8 ovarian; OVCAR-5 ovarian; OVCAR-4 ovarian; SK-OV-3 ovarian; IGROV1 ovarian; OVCAR-3 ovarian; HS 578T breast; T-47D breast; BT-549 breast; MDA-MB-435 melanoma; SW-620 colon; MCF7 breast; HCT-116 colon; HCC-2998 colon; KM12 colon; NCI/ADR-RES ovarian.
What all share (assay): NCI-60 one-dose screen, 48 h (100 = growth as untreated, 0 = no growth, -100 = all killed)
Holding throughout (details): 10 µM unless noted

The structures appear in SMILES notation. The panel holds about 83,000 compounds, 20% with a hit somewhere; the sample as a whole holds those more often.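 Testing used 96-well plates and a 48-hour single-concentration exposure. Example: -40 means 40% of the starting cells died.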 Unmarked numbers belong to inactive results. Active and inactive are the calls of the source. How the source made its calls: active means growth percent below 10; inactive means the rest.

Consider `N=c1c2cc(-c3ccccc3)oc2ncn1/N=C/c1ccc(Br)cc1`, for which the growth with SR leukemia was 30.1%; with RPMI-8226 leukemia, 92.4%; with OVCAR-8 ovarian, 80.7%; with OVCAR-5 ovarian, 49.3%; in the assay with OVCAR-4 ovarian it was 19.7%; in the assay with SK-OV-3 ovarian, 101%. Moreover, the growth is 42.8% with IGROV1 ovarian; -7.71% (active) with OVCAR-3 ovarian; 79.1% with HS 578T breast; 79.6% in the assay on T-47D breast; 101% in the assay on BT-549 breast; 61.6% with MDA-MB-435 melanoma. For the same molecule, the growth in the assay on SW-620 colon was 31%; in the assay on MCF7 breast it was 65.6%; with HCT-116 colon it was 50.7%; in the assay on HCC-2998 colon, 100%; with KM12 colon, 23.9%.
`COc1ccc(/C=N/NC2=NC3C(S2)N(C)C(=O)N3C)cc1` (stereo not drawn): the growth in the assay with SR leukemia was 6.64% (active); with RPMI-8226 leukemia, 10.5%; in the assay on OVCAR-8 ovarian it was 35.6%; with OVCAR-5 ovarian, 50.4%; in the assay on OVCAR-4 ovarian, 75.6%; in the assay with SK-OV-3 ovarian, 28%. Besides, the growth with IGROV1 ovarian was 40.9%; in the assay with OVCAR-3 ovarian, -17.1% (active); with HS 578T breast, 0.337% (active); in the assay with T-47D breast it was 26.7%; in the assay on BT-549 breast it was 66%; in the assay with MDA-MB-435 melanoma, -56.4% (active). In addition, the growth in the assay with SW-620 colon is 16.1%; with MCF7 breast, 15.4%; in the assay with HCT-116 colon, 33.5%; in the assay on HCC-2998 colon, 67%; in the assay on KM12 colon it was 20.8%.
On to `O=C(Cn1c(-c2ccccc2)nc2cc(Cl)c(Cl)cc21)N=Nc1c(O)[nH]c2ccc(Cl)cc12`, for which the growth in the assay with SR leukemia is 67.9%; with RPMI-8226 leukemia, 59%; in the assay on OVCAR-8 ovarian, 83.5%; in the assay with OVCAR-5 ovarian, 80.5%; with OVCAR-4 ovarian it was 77.9%; in the assay with SK-OV-3 ovarian it was 85.6%. Also, the growth is 87.9% in the assay on IGROV1 ovarian; 81.3% in the assay with HS 578T breast; 72.3% in the assay with NCI/ADR-RES ovarian; 61.5% in the assay with T-47D breast; 56.2% in the assay with BT-549 breast; 83.2% with MDA-MB-435 melanoma. For the same molecule, the growth was 81.9% in the assay with SW-620 colon; 71.8% in the assay on MCF7 breast; 53.4% in the assay with HCT-116 colon; 86% with HCC-2998 colon; 73.8% with KM12 colon.
With `CNCc1cccc2c1OCCCCCCC(C)(O)CC(C)(C)S(=O)(=O)c1ccc(cc1)-c1cnc(N)c(n1)C(=O)N2` (stereo not drawn), the growth was -36.6% (active) with SR leukemia; -41.9% (active) with RPMI-8226 leukemia; 55.3% with OVCAR-8 ovarian; 55.9% with OVCAR-5 ovarian; 30.3% in the assay with OVCAR-4 ovarian; 38.1% with SK-OV-3 ovarian. The growth with IGROV1 ovarian is 3.36% (active); with HS 578T breast, 24.1%; with NCI/ADR-RES ovarian it was 43.2%; in the assay with T-47D breast it was 56.1%; with BT-549 breast, 27.9%; in the assay on MDA-MB-435 melanoma, -85.6% (active). Besides, the growth with SW-620 colon is 5.13% (active); in the assay on MCF7 breast, -58.1% (active); in the assay on HCT-116 colon it was -82.3% (active); with HCC-2998 colon it was -6.01% (active); in the assay with KM12 colon, -68.1% (active).
`CC[C@H](CO)Nc1ccc2ncc(C#Cc3cncc(C(=O)Nc4ccc(CN5CCN(C)CC5)c(C(F)(F)F)c4)c3)n2n1`: the growth is -42.9% (active) in the assay on SR leukemia; -44.8% (active) with RPMI-8226 leukemia; -58.1% (active) in the assay on OVCAR-8 ovarian; -38.1% (active) with OVCAR-5 ovarian; -47.7% (active) with OVCAR-4 ovarian; -45.6% (active) in the assay with SK-OV-3 ovarian. The growth is -33.1% (active) with IGROV1 ovarian; -43.9% (active) with HS 578T breast; 54.3% in the assay with NCI/ADR-RES ovarian; -69.5% (active) with T-47D breast; -97.4% (active) in the assay on BT-549 breast; -91.4% (active) with MDA-MB-435 melanoma. Moreover, the growth in the assay on SW-620 colon is -50.8% (active); in the assay on MCF7 breast, -73.1% (active); with HCT-116 colon, -94.3% (active); in the assay on HCC-2998 colon it was -59.4% (active); with KM12 colon it was -61.9% (active).
Consider `CN1CCN(c2nc(-c3csc(-c4ccccc4)n3)cc3ccccc23)CC1`, for which the growth was -20.7% (active) in the assay on SR leukemia; 14.1% in the assay on RPMI-8226 leukemia; 62.4% with OVCAR-8 ovarian; 59.4% in the assay with OVCAR-5 ovarian; 72.7% in the assay with OVCAR-4 ovarian; 81.8% in the assay on SK-OV-3 ovarian. The growth with IGROV1 ovarian was 26.2%; in the assay with HS 578T breast it was 60.6%; in the assay on NCI/ADR-RES ovarian it was 65.8%; in the assay with T-47D breast it was -23.3% (active); with BT-549 breast, 96.2%; in the assay on MDA-MB-435 melanoma, 7.31% (active). The growth in the assay with SW-620 colon is -19.1% (active); in the assay with MCF7 breast, 9.31% (active); in the assay on HCT-116 colon, 2.27% (active); in the assay with HCC-2998 colon, -84.7% (active); with KM12 colon it was 18.7%.
Take `CC(=O)C1=C(C)NC(NN)=NC1c1cccc(Cl)c1` (stereo not drawn): the growth is 96.5% in the assay on SR leukemia; 99.7% in the assay with RPMI-8226 leukemia; 103% in the assay with OVCAR-8 ovarian; 99.4% in the assay on OVCAR-5 ovarian; 104% in the assay on OVCAR-4 ovarian; 102% in the assay on SK-OV-3 ovarian. In addition, the growth with IGROV1 ovarian was 97.7%; in the assay with HS 578T breast it was 114%; in the assay on NCI/ADR-RES ovarian, 107%; with T-47D breast, 101%; in the assay with BT-549 breast it was 119%; in the assay with MDA-MB-435 melanoma it was 103%. Besides, the growth is 108% in the assay on SW-620 colon; 92.3% in the assay with MCF7 breast; 105% in the assay with HCT-116 colon; 127% with HCC-2998 colon; 102% in the assay with KM12 colon.
As to `CCNC(=O)N1CCc2cc(OC)c(OCCc3ccc(OC)nc3)cc2C1c1ccc(C)cc1C` (stereo not drawn), the growth in the assay with SR leukemia is 7.67% (active); in the assay with RPMI-8226 leukemia, 9.18% (active); in the assay with OVCAR-8 ovarian it was 15.5%; with OVCAR-5 ovarian it was 31.4%; with OVCAR-4 ovarian, 52.5%; with SK-OV-3 ovarian, 54%. Besides, the growth in the assay with IGROV1 ovarian was 17.2%; with HS 578T breast, -2.81% (active); with NCI/ADR-RES ovarian, 7.35% (active); in the assay with T-47D breast it was 61%; with BT-549 breast, -6.5% (active); in the assay on MDA-MB-435 melanoma, 10%. In addition, the growth is 19.6% in the assay with SW-620 colon; 14% in the assay on MCF7 breast; 8.5% (active) in the assay on HCT-116 colon; 13% in the assay with HCC-2998 colon; 9.57% (active) in the assay on KM12 colon.
For `CC(C)(C)n1nnnc1C(Nc1cccc2c1OCO2)c1cc2cccc3ccc4cccc1c4c32` (stereo not drawn), the growth in the assay on SR leukemia is 82.3%; with RPMI-8226 leukemia, 55.3%; with OVCAR-8 ovarian it was 90%; in the assay with OVCAR-5 ovarian, 91.9%; with OVCAR-4 ovarian, 79.2%; in the assay on SK-OV-3 ovarian it was 94.5%. The growth in the assay on IGROV1 ovarian is 81.2%; in the assay with HS 578T breast, 88.7%; in the assay on NCI/ADR-RES ovarian it was 83.5%; in the assay on T-47D breast, 65.9%; in the assay with BT-549 breast, 130%; in the assay with MDA-MB-435 melanoma it was 84.2%. Also, the growth was 88.8% in the assay with SW-620 colon; 64.9% in the assay on MCF7 breast; 63% in the assay with HCT-116 colon; 98.7% in the assay on HCC-2998 colon; 95.4% in the assay on KM12 colon.

(Values after PubChem BioAssay (NCI).)
